This is part of a sample that, as a whole, favours compounds with a hit. Of some 79,000 tested, about 15% had one in any assay. Unmarked numbers belong to inactive results. Activity calls are given as the source filed them. No stated cut-off is given here; in the data, active means growth inhibition above about 70%; inactive means the rest.
Tests used:
[1] = NCI Yeast Anticancer Drug Screen. Data for the rad50 strain (AID 155);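 further: 0% = growth of vehicle-only cultures of the same strain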; conditions: S. cerevisiae rad50 strain growth inhibition; at 50.0 µM; active compounds read high
Outline: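 DNA repair mutant yeast, compound exposure, growth read-out; inhibition is taken relative to vehicle.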

[2] = NCI Yeast Anticancer Drug Screen. Data for the mec2-1 strain (AID 157); conditions: S. cerevisiae mec2-1 strain, at 50.0 µM, active compounds read high
Outline: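 Mutant yeast (mec2-1) grown with compound; growth inhibition relative to vehicle control reported.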

[3] = NCI Yeast Anticancer Drug Screen. Data for the sgs1 mgt1 strain (AID 161);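 further: 0% = growth of cultures given vehicle only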; conditions: S. cerevisiae sgs1 mgt1 strain, at 50.0 µM, active compounds read high
Outline: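 Yeast cells carrying a defined DNA-repair defect were exposed to test compounds. Growth inhibition was measured relative to vehicle-treated controls.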

[4] = NCI Yeast Anticancer Drug Screen. Data for the cln2 rad14 strain (AID 165);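 further: 0% = growth equal to vehicle treated cultures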; conditions: S. cerevisiae cln2 rad14 strain, at 50.0 µM, active compounds read high
Outline: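 Readout is yeast growth inhibition versus vehicle-treated controls, using a strain with cln2 and rad14 alterations exposed to compound.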

[5] = NCI Yeast Anticancer Drug Screen. Data for the bub3 strain (AID 167); conditions: S. cerevisiae bub3 mutant strain, at 50.0 µM, active compounds read high
Outline: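 In this screen, a yeast mutant lacking normal mitotic checkpoint function is challenged with compound. Relative growth versus vehicle gives the inhibition value.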

[6] = NCI Yeast Anticancer Drug Screen. Data for the mlh1 rad18 strain (AID 175); conditions: S. cerevisiae mlh1 rad18 strain growth inhibition; at 50.0 µM; active compounds read high
Outline: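 Genetically defined yeast (DNA repair-deficient) exposed to compounds; growth inhibition determined relative to vehicle.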

SMILES | growth inhibition [1] | growth inhibition [2] | growth inhibition [3] | growth inhibition [4] | growth inhibition [5] | growth inhibition [6]
c1ccc2c(c1)Nc1nc3ccccc3nc1N2 | -40% | -5.7% | -33.8% | 15.8% | -8% | 16.9%
O=c1[nH]c2nc(Cl)nc(Cl)c2[nH]1 | 28.4% | 5.55% | 11.4% | 12.1% | 8.3% | 45%
O=C(Nc1ccccc1)/C(N=Nc1ccccc1)=N\Nc1ccccc1 | -12.6% | -16.1% | -10.4% | -28.4% | 6.6% | 19.8%
CC1=C(O)c2ccccc2C(=O)C1=O | 25.4% | 16.8% | 40.3% | 36.2% | 12.8% | 23.8%
O=c1oc2ccc(Cl)cc2c(=O)n1-c1cc(Cl)ccc1[N+](=O)[O-] | -4.65% | -21% | -6.8% | -11.5% | 0.45% | 21.6%
CCN(CC)CCNc1c(C)cccc1Cl | -2.9% | 3.5% | -7.1% | -26.2% | 1% | -1.5%
N#Cc1c2ccccc2cc2c1ccc1ccccc12 | 6.95% | 17.1% | 15.8% | -4.45% | 11.9% | 17.1%
Cc1csc(-c2ccncc2)n1 | 6.05% | 6.9% | -1.55% | -8.3% | 20.5% | -5.35%
CC(=O)c1ccc(N2CCCCC2)cc1 | -7.8% | -12.2% | 4.55% | -3.1% | 40% | -14.4%
CC(=O)CC(=O)N1CCN(C(=O)CC(C)=O)C(C)C1 (configuration not stated) | -7.95% | -58.5% | 6.05% | 1.8% | -11.7% | -6.75%
N#Cc1c(N)[nH]c(=S)c(C#N)c1-c1ccccc1 | 45.9% | 35.5% | 47.4% | 33.5% | 31.4% | 35.1%
FC(F)(F)c1cccc2[nH]cnc12 | -24.6% | -2.85% | 6.25% | -12.4% | -4.65% | 2.3%
CC(=O)N1CCNC(c2ccccc2)C1(C)C (configuration not stated) | -3.05% | -6.95% | -11.3% | -9.3% | -13.4% | 3.85%
Clc1ccccc1-c1c2ccccc2cc2ccc3ccccc3c12 | -6.75% | -11.6% | -3.85% | -39.5% | 18.9% | -12.4%
CC(=O)OC[C@@]12CC[C@H]3C(C)(C)CCC[C@]3(C)[C@H]1C[C@@H](C1=CC(=O)O[C@H]1O)O2 | 86.6% (active) | 91.8% (active) | 91.5% (active) | 91.5% (active) | 89.4% (active) | 90% (active)
CN(CN(C)/N=C/c1cccc([N+](=O)[O-])c1)/N=C\c1cccc([N+](=O)[O-])c1 | -0.05% | -11.6% | -2.9% | -40.9% | 4.95% | -14.3%
CCN(CC)CCNc1ccc2ncn3c4c(OC)ccc(OC)c4c(=O)c1c23 | -21.1% | -22.2% | 0.9% | 22.6% | -47% | 62.1%
CN1C=CCC(C=O)C1 (configuration not stated) | -13.5% | -4.5% | 0.05% | -3.7% | 1.65% | -7.2%
CC(NC(=O)OCC[P+](c1ccccc1)(c1ccccc1)c1ccccc1)C(=O)O (configuration not stated) | -14.2% | -4.35% | -11.6% | 3.45% | -27.1% | -55.2%
COC(=O)C1=C2C3(O)CC4CC5C3CCC(C)N5C24C2CCC(O)C(OC)C2C1OC(=O)c1ccccc1 (configuration not stated) | -34.6% | -38.3% | -20.9% | -1.85% | -30.4% | 4.35%
CC1(C)CC2(C)CC1CC2O (configuration not stated) | 3.5% | 9.6% | -1.95% | 14.8% | 3.85% | -25.4%

SMILES | growth inhibition [1] | growth inhibition [2] | growth inhibition [3] | growth inhibition [4] | growth inhibition [5] | growth inhibition [6]
c1ccc(CCN2CCN=C2Cc2ccccc2)cc1 | 13.8% | 8% | 0.95% | -32.8% | -27.1% | 9.3%
CCC1(C)OCC(CCCCO)O1 (configuration not stated) | -16.2% | -14.9% | -9.4% | -34.9% | -11.4% | 14.3%
CCCCCCc1cc2cc(C(=O)Nc3nc(C45CC6CC(CC(C6)C4)C5)cs3)c(=O)oc2cc1O | -16.4% | -19.8% | -1.15% | 17.9% | -16.6% | -11.7%
S=C(NCCNC(=S)SCc1c(Cl)c(Cl)c(Cl)c(Cl)c1Cl)SCc1c(Cl)c(Cl)c(Cl)c(Cl)c1Cl | 48.1% | 14.3% | 24.6% | -8.85% | -0.7% | 59.8%
Nc1ncnc2c1[nH]c(=O)n2-c1ccccc1 | -46.6% | -30.5% | -16.6% | -1.3% | -17.1% | -6.9%
COc1c(OC(C)=O)c(Cl)cc(C=O)c1[N+](=O)[O-] | 47.1% | 28.7% | 30.1% | 22.1% | 22% | 62.5%
O=S(=O)(O)c1cc(I)c(O)c2ncccc12 | 18.5% | 1% | -1.05% | -67.8% | 19.4% | 45.4%
Cn1c(=S)c2[nH]c(SCCCc3ccccc3)nc2n(C)c1=O | -19.4% | -36% | -5.8% | -32.3% | -25.9% | 12.5%
CC(C)NCC(=O)CCCBr | -5.15% | 0.85% | -3.8% | -23.1% | 5.45% | 10.8%
Cc1nc(/C=C2\C(=O)C=Cc3ccccc32)c(O)o1 | 7.85% | -6.3% | 8.35% | -63% | 16% | 0.3%
O=C1CCN(Cc2ccco2)C(=O)N1 | 1% | -12.3% | 10.9% | -41% | -5.7% | 10.2%
CCN(CC)CC(O)CN1CCCc2ccccc21 (configuration not stated) | -9.4% | 1.5% | 0.6% | -5.4% | 7.85% | -13.4%
CCC(C)NC(=O)/C(=C\c1ccccc1O)NC(=O)c1ccccc1 (configuration not stated) | -30.1% | -35.6% | -2.25% | -5.65% | -4.3% | -4.45%
CC1C(NNC(N)=O)Oc2cc3c(cc2C1c1ccccc1O)OCO3 (configuration not stated) | -5.7% | -25.4% | 11.8% | 10.2% | -11.1% | -4.75%
CC(=O)Oc1cc(C)ccc1C | -2.7% | -0.5% | -18.2% | -55.5% | -21.8% | -0.35%
Cc1ccc(N=Cc2cc(Cl)cc(Cl)c2OC(=O)c2ccccc2)cc1C | 81.8% (active) | 91.7% (active) | 91% (active) | 90.2% (active) | 96.5% (active) | 93.3% (active)
Nc1nc(SCC(=O)O)nc(N)c1N=Nc1ccc(S(=O)(=O)NC(=O)c2ccccc2)cc1 | 7.3% | 5.75% | -7.4% | -0.3% | 0.1% | 15.6%
Nc1cc(Cl)cc2c1nc(NCCO)c1ccccc12 | 54.7% | 60.3% | 49.1% | 97.9% (active) | 51.6% | 56.5%
O=C(Nc1nccs1)Nc1cc(F)ccc1F | 5.7% | 42.5% | 21.5% | -13.2% | 36.6% | 8.35%
CCOCC(C)(CO)CC(C)CO (configuration not stated) | -10.2% | 1.35% | -5.6% | -6.6% | -4.55% | 4%
[NH-]C(CC(N)=O)C(=O)O.[NH-]C(CC(N)=O)C(=O)O.[Zn+2] (configuration not stated) | -3.15% | -2.05% | -3.9% | -18.1% | -2.75% | 5.25%

Source: PubChem BioAssay (NCI)
